Measured values taken from PubChem BioAssay AID651710 (Broad Institute, 2012).
Several values for one entry are separate records, joined by “and”; a condition that tells them apart may be missing. Equal entries are not always repeated. Among all 360,000 compounds or so, about 1,600 (0.44%) were called active. The sample holds actives, similar compounds and a random draw of the others, so the mix is not that of the screen.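 How the source made its calls: active means every replicate showing at least 50% inhibition; inconclusive means mean inhibition at least 50% but not in every replicate; inactive means the rest.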 Some structures have more than one record in an assay (separate samples or runs), and their calls can disagree.

The molecules below were run against DNA repair protein RAD52 homolog (Homo sapiens) (UniProt P43351) (assay: blockers of RAD52 strand annealing activity – biochemical, FRET, single point, set 2, primary screen (AID 651710)). Settings: recombinant RAD52 DNA annealing, FRET fluorescence; at 18.7 µM; stronger effect = higher value.
Chain of DNA repair protein RAD52 homolog (Homo sapiens) (P43351 whole entry, looked up): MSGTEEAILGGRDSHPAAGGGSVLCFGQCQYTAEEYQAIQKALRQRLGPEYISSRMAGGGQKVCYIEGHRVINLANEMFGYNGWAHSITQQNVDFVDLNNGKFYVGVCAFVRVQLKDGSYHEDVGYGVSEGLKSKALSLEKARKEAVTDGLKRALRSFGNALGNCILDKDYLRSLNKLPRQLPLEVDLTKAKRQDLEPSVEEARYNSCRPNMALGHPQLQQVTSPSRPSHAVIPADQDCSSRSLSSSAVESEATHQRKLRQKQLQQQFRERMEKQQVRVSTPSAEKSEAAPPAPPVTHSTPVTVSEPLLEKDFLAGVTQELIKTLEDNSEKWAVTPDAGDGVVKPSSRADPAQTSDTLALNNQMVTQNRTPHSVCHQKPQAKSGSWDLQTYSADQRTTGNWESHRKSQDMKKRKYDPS

| SMILES | inhibition |
| --- | --- |
| C[C@@H]1CN([C@H](C)CO)C(=O)Cc2cc(N(C)C)ccc2O[C@H]1CN(C)S(C)(=O)=O | -4.07% (inactive) |
| COc1cccc2sc3cc(NCC[C@@H]4CCCN4C)ccc3c(=O)c12 | -48.1% (inactive) |
| C[C@@H]1CN([C@H](C)CO)C(=O)c2cc(NS(=O)(=O)c3cccs3)ccc2O[C@@H](C)CCCCO[C@@H]1CN(C)S(=O)(=O)c1cccs1 | -0.96% (inactive) |
| O=C(C[C@H]1C=C[C@@H](NC(=O)C2CC2)[C@H](CO)O1)NCC1CC1 | 2.9% (inactive) |
| C[C@H](CO)N1C[C@H](C)[C@@H](CN(C)Cc2ccc(Cl)c(Cl)c2)Oc2ccc(NC(=O)Cn3cnnn3)cc2CC1=O | 5.4% (inactive) |
| Cc1oc2c(c1C(=O)N1CCOCC1)C(=O)c1ccccc1C2=O | -120% (inactive) |
| CO[C@H]1CN(C)C(=O)c2ccc(NC(C)=O)cc2OC[C@H](C)N(CC2CC2)C[C@@H]1C | 5.82% (inactive) |
| Cc1ccc2c(c1)C1CN(C)CCC1N2S(=O)(=O)c1cccc(F)c1 (centres undefined) | -19.1% (inactive) |
| C[C@@H]1CCCCO[C@H](CN(C)C(=O)CCCN(C)C)[C@H](C)CN([C@@H](C)CO)C(=O)c2cc(NS(=O)(=O)c3ccccc3)ccc2O1 | 13.8% (inactive) |
| CC(C)NC(=O)N(C)C[C@H]1OCCCC[C@@H](C)Oc2ccc(NC(=O)C3CCCCC3)cc2C(=O)N([C@H](C)CO)C[C@H]1C | -14% (inactive) |
| CCN(CC(=O)Nc1ccc(NC(C)=O)cc1)C(=O)C1CC(=O)N(c2ccc3c(c2)OCCO3)C1 (centres undefined) | 74.7% (active) |
| COc1ccccc1C#Cc1ccc([C@@H]2[C@H](CO)N3CCCCN(C(=O)C4CCCC4)C[C@@H]23)cc1 | 71% (active) |
| COC(=O)N(C)C[C@@H]1OCc2cnnn2CCCC(=O)N([C@@H](C)CO)C[C@@H]1C | 0.525% (inactive) and 0.31% (inactive) |
| CCCC#Cc1ccc([C@@H]2[C@@H](CO)N3C(=O)CN(C(=O)Nc4ccc(F)cc4)C[C@@H]23)cc1 | 6.28% (inactive) |
| Cc1ccccc1S(=O)(=O)NCC[C@@H]1CC[C@@H](NS(=O)(=O)c2ccccc2C)[C@@H](CO)O1 | -0.528% (inactive) |
| C[C@@H]1CN([C@@H](C)CO)C(=O)Cc2cc(NC(=O)Nc3ccc4c(c3)OCO4)ccc2O[C@H]1CN(C)S(=O)(=O)c1ccccc1 | 2.34% (inactive) |
| CCCn1c2ccccc2c2cnn(CC(=O)NCCCN3CCCCC3CC)c(=O)c21 (centres undefined) | 6.95% (inactive) |
| COc1ccccc1-c1ccc2c(c1)O[C@@H](CN(C)CC1CCOCC1)[C@H](C)CN([C@@H](C)CO)S2(=O)=O | 17% (inactive) |
| CCN(C[C@@H]1[C@H](c2ccccc2)[C@@H](CO)N1CC1CC1)C(=O)c1ccccn1 | -2.51% (inactive) |
| CCN1CCCC1CNC(=O)c1ccc2c(c1)NC(=O)/C(=C\c1ccccc1F)S2 (centres undefined) | 87.1% (active) |
| C[C@@H]1CCCCO[C@H](CN(C)Cc2ccccc2)[C@H](C)CN([C@H](C)CO)C(=O)c2cc(NS(=O)(=O)c3ccc(Cl)cc3)ccc2O1 | 53.1% (active) |
| COc1ccccc1C#Cc1cnc2c(c1)C(=O)N([C@@H](C)CO)C[C@@H](C)[C@@H](CN(C)C(=O)CN(C)C)O2 | 51.1% (active) |

| SMILES | inhibition |
| --- | --- |
| CCCN(C)C[C@@H]1Oc2ncc(-c3cccc(C(=O)N(C)C)c3)cc2C(=O)N([C@H](C)CO)C[C@@H]1C | -4.17% (inactive) |
| O=C(C1CCCCC1)N1C[C@@H]2N[C@H](C1)C2c1ccc(-c2cccc(F)c2)cc1 (some centres undefined) | 61% (active) and 30.9% (inactive) |
| CCCC1=Nc2cc(C(=O)NCCN3CCCC3)ccc2Sc2ccccc21 | 34% (inactive) |
| COCC(=O)N(C)C[C@@H]1Oc2ncc(C#Cc3ccccc3OC)cc2C(=O)N([C@@H](C)CO)C[C@H]1C | 0.963% (inactive) |
| CS(=O)(=O)N1[C@H](C#N)[C@H](c2ccc(C#CC3CC3)cc2)[C@H]1CO | -26.1% (inactive) |
| CCN(CC)CCN(C(=O)c1ccc2c(c1)CCCC2)c1nc2c(OC)cccc2s1 | 53.9% (active) |
| Cc1cccc(N(C)C(=O)c2cc3c(=O)[nH]c4ccc(C)cc4c3s2)c1 | -6.65% (inactive) |
| CN(C)C(=O)c1cccc(-c2cnc3c(NC=O)cc(-c4ccc(F)cc4)cn23)c1 | -55.7% (inactive) |
| O=C(C[C@H]1CC[C@H]2[C@@H](COC[C@H](O)CN2Cc2nccs2)O1)NCc1ccc(Oc2ccccc2)cc1 | 9.32% (inactive) |
| O=C1Nc2cc(C(=O)N3CCC(N4CCCCC4)CC3)ccc2S/C1=C\c1ccccc1 | 39.6% (inactive) |
| CN(C)C(=O)C[C@@H]1C[C@@H]2c3cc(NC(=O)C4CCOCC4)ccc3O[C@@H]2[C@@H](CO)O1 | -0.675% (inactive) |
| O=C([C@@H]1[C@@H](CO)[C@@H]2Cn3c(ccc(-c4ccccc4)c3=O)[C@H]1N2CCC(F)(F)F)N1CCCCC1 | 9.81% (inactive) |
| COc1ccc(C#Cc2ccc3c(c2)[C@]2(C(=O)N3)[C@H](C(=O)N3CCCCCCC3)[C@H]3C(=O)O[C@H](c4ccccc4)[C@H](c4ccccc4)N3[C@@H]2c2ccc(O)cc2)cc1 | 0.035% (inactive) |
| C[C@H]1CN([C@@H](C)CO)C(=O)c2cccc(NS(=O)(=O)c3cn(C)cn3)c2O[C@H]1CN(C)C(=O)Nc1ccc2c(c1)OCO2 | -13.3% (inactive) |
| O=C(Nc1ccc(S(=O)(=O)Nc2nccs2)cc1)c1cc(-c2ccncc2)nc2ccccc12 | -42.2% (inactive) |
| O=C(Nc1ccccc1)N[C@H]1CC[C@H](CCNC(=O)c2ccccc2F)O[C@H]1CO | -10.3% (inactive) |
| Cc1ccc2nc(CN(C)C(=O)[C@@H](Cc3ccccc3)NC(=O)[C@H]3O[C@@H](n4ccc(=O)[nH]c4=O)[C@H](O)[C@@H]3O)[nH]c2c1 | 5.6% (inactive) |
| N#Cc1ccc(-c2ccc(C3[C@@H]4CN(S(=O)(=O)c5ccccc5F)C[C@H]3N4)cc2)cc1 (some centres undefined) | -15.8% (inactive) and -46.3% (inactive) |
| CO[C@@H]1CN(C)C(=O)c2cc(NC(=O)Nc3ccc4c(c3)OCO4)ccc2OC[C@@H](C)NC[C@@H]1C | -75.6% (inactive) |
| O=C(Cc1ccccc1)N1CC[C@@H]2[C@H](CO)Nc3ccc(-c4ccccc4)cc3[C@@H]21 | -10.7% (inactive) |
| C[C@H](CO)N1C[C@H](C)[C@@H](CN(C)Cc2ccc(-c3ccccc3)cc2)Oc2ccc(NC(=O)CCC(F)(F)F)cc2CC1=O | 23.2% (inactive) |
| CCN(CC)C(=O)CC(c1ccc2c(c1)OCO2)c1c(OC)cc(OC)c2c(-c3ccccc3)cc(=O)oc12 (centres undefined) | -104% (inactive) |

| SMILES | inhibition |
| --- | --- |
| C[C@@H]1CN([C@H](C)CO)C(=O)c2cccc(NC(=O)Nc3ccc4c(c3)OCO4)c2O[C@H]1CN(C)S(=O)(=O)c1ccc(Cl)cc1 | -13.7% (inactive) |
| O=C(/C=C/c1ccc(Cl)cc1)Nc1ccc(Br)cn1 | -0.893% (inactive) |
| COc1ccccc1S(=O)(=O)N(C)C[C@H]1Oc2cc(C#CCC3CCCC3)ccc2S(=O)(=O)N([C@@H](C)CO)C[C@H]1C | 9.21% (inactive) |
| COCCOC(=O)N1C(=O)[C@@]2(c3cc(C#CCNC(N)=O)ccc31)[C@H](C(=O)N1CCN(c3ncccn3)CC1)[C@H]1C(=O)O[C@H](c3ccccc3)[C@H](c3ccccc3)N1[C@@H]2c1ccccc1OCCO | 31.5% (inactive) |
| CC(C)NC(=O)N(C)C[C@H]1Oc2ccc(N(C)C)cc2C(=O)N([C@@H](C)CO)C[C@H]1C | -18.9% (inactive) |
| COC1=C(N2CCOCC2)C(=O)c2ccccc2C1=O | 96.8% (active) |
| CCCc1cn(CC[C@H]2CC[C@@H](NC(=O)C3CCOCC3)[C@@H](CO)O2)nn1 | -2.7% (inactive) |
| Cc1ccc(C(=O)N/C(=C/c2ccc(-c3cccc([N+](=O)[O-])c3)o2)C(=O)NCCCN(C)C)cc1 | 65.9% (active) |
| CCCNC(=O)C[C@@H]1CC[C@@H]2[C@H](COc3ccc(NC(=O)C4CCOCC4)cc3C(=O)N2C)O1 | 8.28% (inactive) |
| Cc1cc(N2CCN(C)CC2)nc2ccc(NC(=S)N3CCOCC3)cc12 | 46.4% (inactive) |
| C[C@@H]1CN([C@H](C)CO)C(=O)c2cc(-c3ccc(C#N)cc3)cnc2O[C@@H]1CN(C)C(=O)Nc1ccccc1 | 4.39% (inactive) |
| COc1ccc2c3c(n(C)c2c1)[C@@H](CO)NCC31CCN(CC2CC2)CC1 | 55.9% (active) |
| CC=Cc1ccc2n(c1=O)C[C@@H]1[C@@H](CO)[C@H](C(=O)N(C)C)[C@H]2N1CCc1ccccc1 (mixture of isomers) | -10.1% (inactive) |
| C[C@H]1CN([C@@H](C)CO)C(=O)Cc2cc(NC(=O)CCCN(C)C)ccc2O[C@@H]1CN(C)Cc1ccc(-c2ccccc2)cc1 | 48.7% (inactive) |
| CO[C@H]1CN(C)C(=O)c2ccc(NC(=O)c3cnccn3)cc2OC[C@H](C)N(C)C[C@@H]1C | 2.76% (inactive) |
| COc1ccccc1C#Cc1ccc([C@@H]2[C@H](CO)N3CCCCN(C(=O)C4CC4)C[C@@H]23)cc1 | 38.4% (inactive) |
| CN1C(=O)CN2CCc3ccccc3C2c2cc(Cl)ccc21 (centres undefined) | -6.27% (inactive) |
| COc1cccc2sc(N(CCCN(C)C)C(=O)C(c3ccccc3)c3ccccc3)nc12 | 56.2% (active) |
| COc1ccccc1S(=O)(=O)N1C[C@@H]2N[C@H](C1)C2c1ccc(-c2cccc(C)c2)cc1 (some centres undefined) | 56.8% (active) and 37.8% (inactive) |
| CN(C)CC(=O)Nc1ccc2c(c1)[C@H]1C[C@H](CC(=O)NCc3ccccc3)O[C@@H](CO)[C@H]1O2 | -10.3% (inactive) |
